The source of these data is PubChem BioAssay (EPA / NIEHS).

The structures appear in SMILES notation. “And” between values parts separate entries of the source, which are not always exact repeats. Equal values may be shown once. The source made the active and inactive calls. Rule for the calls: active = hit-call score of the fitted dose curve at least 0.9, where 1 is the maximum; inactive = score below 0.9.

The nature of the assay: BSK_hDFCGF_Proliferation: Cell Proliferation Assessment in the BioMAP Diversity Plus: hDFCGF Assay (AID 2283059).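 Note: curves fitted for both rise and fall of signal versus DMSO baseline.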 Conditions: primary human foreskin fibroblasts. The protocol:
BSK_hDFCGF is a cell-based, multiplexed-readout assay that uses foreskin fibroblast, a human skin primary cell, with measurements taken at 24 hours after chemical dosing in a 96-well plate.BSK_hDFCGF_Proliferation is an assay component measured in the BSK_hDFCGF assay. It measures […] related to cell proliferation using Sulforhodamine staining technology.Data from the assay component BSK_hDFCGF_Proliferation was analyzed into 1 assay endpoint. This assay endpoint, BSK_hDFCGF_Proliferation, was analyzed with bidirectional fitting relative to DMSO as the negative control and baseline of activity. Using a type of viability reporter, measures of total protein for gain or loss-of-signal activity can be used to understand the viability at the cellular-level. Furthermore, this assay endpoint can be referred to as a secondary readout, because this assay has produced multiple assay endpoints where this one serves a viability function. To generalize the intended target to other relatable targets, this assay endpoint is annotated to the cell cycle intended target family, where the subfamily is proliferation.
The levels of cell surface (or secreted, indicated by the prefix "s") biomarker endpoints were measured by ELISA. Overt cytotoxicity to cells in confluent adherent cultures (all systems other than the BT system) was assessed by measuring total protein levels using sulforhodamine B (SRB) staining in parallel cultures at the time of biomarker measurements, indicated as SRB endpoints. For proliferation assays for adherent cell types, individual cell types are cultured at sub-confluence and relative cell numbers quantified by SRB staining at time points optimized for each system (48 h: 3C and CASM3C systems; 72 h: BT and HDF3CGF systems; 96 h: SAg system). SRB was performed by staining cells with 0.1% SRB after fixation with 10% TCA and reading wells at 560 nm.Viability and proliferation of PBMC (T cells) was quantified by Alamar Blue reduction for the SAg and BT systems. For PBMC viability (referred to as PBMC Cytotoxicity within the assay endpoint names), cells were plated (75,000/well in a 96-well plate) and then chemical samples added for 1 h before addition of activators, SEB and TSST-1 (20 ng/mL final concentration each). Cells were incubated for 90 h. Then, Alamar Blue (20 uL/well) (Invitrogen, Cat DAL1100) was added for 6 h, and the plates were read with a fluorescence microplate reader at 546/580 nm (excitation/emission). For PBMC proliferation, cells were plated and activated as above but incubated for only 16 h prior to addition of Alamar Blue. Plates were read after 6 h.
As to `O=C1CCCCCCCCCCC1`, the result was inactive.
For `CCCCCCC=O`, the outcome was inactive.
Usually AC50 stands for the midpoint of the concentration-response curve, whichever way the signal moves. Take `COc1ccc(C(=O)/C(Br)=C\C(=O)O)cc1`: the AC50 is 29.4 µM (active) and 20 µM (active).
On to `CCCCCCCCC(CO)CCCCCC` (stereo not given), for which the AC50 is 4.06 µM (active).
In the case of `CC(CCC(=O)O)(c1ccc(O)cc1)c1ccc(O)cc1`, the outcome was inactive.
Regarding `C=CC(=O)OCC(C)OCC(C)OCC(C)OC(=O)C=C` (stereo not given), the concentration at half-maximal activity (AC50) was 6.25 µM (active).
Regarding `c1ccc(Nc2cccc3ccccc23)cc1`, the AC50 was 9.99 µM (active) and 12.2 µM (active).
For the compound `CC/C=C\C/C=C\C/C=C\CCCCCCCC(=O)OC`, the AC50 was 1.68 µM (active).
Turning to `CC(Cl)COP(=O)(OCC(C)Cl)OCC(C)Cl` (stereo not given), the result was inactive.
Same read-out and setting: for `CCc1cccc(C)c1N(C(=O)CS(=O)(=O)O)C(C)COC` (stereo not given) the value was “inactive”.
With `O=C1CCCCCCCCCCCN1`, the outcome was inactive.
For the compound `CCCCCCOC(=O)CCCCC(=O)OCCCCCC`, the result was inactive.
For the compound `Nc1ccc(C(=O)O)cc1`, the result was inactive.
Same read-out and setting: for `Cc1c(O)cccc1O` the value was “inactive”.
`CCC1(C)C(=O)N(Cl)C(=O)N1Cl` (stereo not given): the result was inactive.
Consider `Cc1ccc([N+](=O)[O-])cc1N`, for which the result was inactive.
As to `C=CC(=O)OCCCCCCOC(=O)C=C`, the AC50 is 1.72 µM (active).
The same measure, in the same setting: for `CCCCCCCCCCCC(C)=O` the value was 24.6 µM (active).
Take `CCOC(=O)C1=NN(c2ccc(Cl)cc2Cl)C(C)(C(=O)OCC)C1` (stereo not given): the result was inactive.
As to `C=C(C)C(=O)OCCCCCCCCCCCC`, the AC50 is 11.7 µM (active).
With `Oc1ccc(/C=C/c2cc(O)cc(O)c2)cc1`, the half-maximal activity concentration (AC50) was 17.5 µM (active).
With `Fc1ccc(Br)cc1`, the result was inactive.
Consider `Clc1cc(Cl)c(Cl)c(Cl)c1Cl`, for which the result was inactive.
In the case of `c1ccc2sc(SSN3CCOCC3)nc2c1`, the AC50 was 1.41 µM (active).
On to `COc1ccc(C(=O)c2ccccc2)c(O)c1`, for which the result was inactive.
For the compound `CCNc1nc(NC(C)(C)C)nc(OC)n1`, the outcome was inactive.
Take `CC/C=C\CCOC(=O)c1ccccc1O`: the AC50 is 10 µM (active).
As to `CCOC(=O)C1=NOC(c2ccccc2)(c2ccccc2)C1`, the result was inactive.
Regarding `CC(C)CCCCCOC(=O)CS`, the result was inactive.
For the compound `CCCC(C)C(=O)OCC` (stereo not given), the result was inactive.
Regarding `C1CNCCN1`, the outcome was inactive.
Consider `CCCCC1C(=O)N(c2ccccc2)N(c2ccccc2)C1=O`, for which the outcome was inactive.
Take `CCOC(=O)/C=C\C(=O)OCC`: the outcome was inactive.
`C=CCCCCCCCCC=O`: the result was inactive.
Turning to `Oc1ccccc1Cc1ccccc1O`, the AC50 is 28.1 µM (active) and 27 µM (active).
As to `CC(c1cc(C(C)(C)C)cc(C(C)(C)C)c1O)c1cc(C(C)(C)C)cc(C(C)(C)C)c1O`, the outcome was inactive.
Still for that read-out and setting: the value for `COC(OC)(C(=O)c1ccccc1)c1ccccc1` was “inactive”.
In the case of `O=C(Oc1ccccc1)c1ccccc1C(=O)Oc1ccccc1`, the AC50 was 24 µM (active).
Still for that read-out and setting: for `C=CC(=O)OCCCCCCCC(C)C` the value was 9.62 µM (active).
As for `C=CC(=O)NC(C)(C)C`, the result was inactive.
